# In PubChem BioAssay (EPA / NIEHS):
# Inconclusive results are not listed. Active and inactive are the calls of the source. Rule for the calls: active = hit-call score of the fitted dose curve at least 0.9, where 1 is the maximum; inconclusive = response in the unintended direction; inactive = score below 0.9.
# Assays:
# [1] = test system: 5-hydroxytryptamine receptor 2C (pig); experiment: NVS_GPCR_p5HT2C: NovaScreen (NVS) G Protein-Coupled Receptor Assay for pig Serotonin, 5-Hydroxytryptamine Receptor 2C (5HT2C) (AID 2283288)
# In short: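 Radioligand displacement on membranes from pig choroid plexus, detected by filter scintillation counting after 1 h. Tested first at a single 25 uM in duplicate, then in concentration-response for actives; DMSO served as baseline.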
# [2] = molecular target: human Opioid Receptor Mu (Opiate Mu), OPRM1 (gene 4988) (UniProt P35372); experiment: NVS_GPCR_hOpiate_mu: NovaScreen (NVS) G Protein-Coupled Receptor Assay for human Opioid Receptor Mu (Opiate Mu) (AID 2283290);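 note: hits lower bound tracer signal versus DMSO meaning displacement of the ligand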
# In short: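 Radioligand displacement binding on membranes from CHO cells expressing the receptor, 2.5 h after dosing, filter-based scintillation counting; loss of signal vs DMSO baseline. Screened in duplicate at 25 uM, actives then run in concentration series.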
# [3] = molecular target: rat Corticotropin Releasing Factor Receptor (CRF), Crhr1 (gene 58959) (UniProt P35353); experiment: NVS_GPCR_rCRF: NovaScreen (NVS) G Protein-Coupled Receptor Assay for rat Corticotropin Releasing Factor Receptor (CRF) (AID 2283300)
# In short: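 Single-concentration (25 uM, duplicate) radioligand binding on rat cortical membrane preparations, counted by scintillation after 2 h. Activity scored as signal loss relative to DMSO negative control.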
# [4] = test system: guinea pig Atrionatriuretic Peptide Receptor A (ANPA), gene 100135578; experiment: NVS_GPCR_gANPA: NovaScreen (NVS) G Protein-Coupled Receptor Assay for guinea pig Atrionatriuretic Peptide Receptor A (ANPA) (AID 2283291)
# In short: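 Displacement of specific radioligand from guinea pig cerebellum membranes was read by scintillation after 1 h. A duplicate single-point screen at 25 uM was followed by a concentration series up to 50 uM, analysed relative to DMSO.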
# [5] = molecular target: rat Adrenergic, Alpha 1, Non-selective Receptor (Adra1), Adra1a (gene 29412) (UniProt P43140); experiment: NVS_GPCR_rAdra1_NonSelective: NovaScreen (NVS) G Protein-Coupled Receptor Assay for rat Adrenergic, Alpha 1, Non-selective Receptor (Adra1) (AID 2283289)
# In short: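 Chemicals first screened in duplicate at 25 uM, then actives tested in concentration series up to 50 uM. Binding measured as displacement of radioligand from rat forebrain membrane receptors, 1 h, filtration with scintillation readout; DMSO baseline.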
# [6] = molecular target: guinea pig Serotonin, 5-Hydroxytryptamine Receptor 4 (5HT4), HTR4 (gene 100135548) (UniProt O70528); experiment: NVS_GPCR_g5HT4: NovaScreen (NVS) G Protein-Coupled Receptor Assay for guinea pig Serotonin, 5-Hydroxytryptamine Receptor 4 (5HT4) (AID 2283294)
# In short: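 Compounds first screened in duplicate at 25 uM, actives followed up in concentration series. Binding measured as displacement of specific radioligand from guinea pig striatal membranes, 1 h, filter-based scintillation read-out versus DMSO baseline.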
# [7] = test system: rat Adrenergic, Alpha 1B Receptor (Adra1B), gene 24173; experiment: NVS_GPCR_rAdra1B: NovaScreen (NVS) G Protein-Coupled Receptor Assay for rat Adrenergic, Alpha 1B Receptor (Adra1B) (AID 2283297)
# In short: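 Filter-binding radioligand competition on membranes from rat liver, read after 1 h by scintillation counting. Single-concentration duplicate screen at 25 uM, followed by concentration-response on actives, normalised to DMSO.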
# [8] = molecular target: rat Opioid Receptor, Non-selective Sodium (Na+) Binding, Oprm1 (gene 25601) (UniProt P33535); experiment: NVS_GPCR_rOpiate_NonSelectiveNa: NovaScreen (NVS) G Protein-Coupled Receptor Assay for rat Opioid Receptor, Non-selective Sodium (Na+) Binding (AID 2283311)
# In short: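 Filtration radioligand binding on rat forebrain membrane preparations, read 1.5 h after dosing. Single-concentration 25 µM primary screen in duplicate, followed by singleton concentration series to 50 µM max for actives; DMSO baseline.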
# [9] = molecular target: rat Neurokinin-1 Receptor (NK1), Tacr1 (gene 24807) (UniProt P14600); experiment: NVS_GPCR_rNK1: NovaScreen (NVS) G Protein-Coupled Receptor Assay for rat Neurokinin-1 Receptor (NK1) (AID 2283309)
# In short: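 Competitive radioligand binding to NK1 in rat submaxillary membranes, 1 h incubation, filtration and scintillation read-out. Compounds first screened at 25 uM in duplicate, then concentration-response for actives; signal loss relative to DMSO.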
# [10] = molecular target: mouse Cholecystokinin, CCK2 Receptor (CCKB), Cckbr (gene 12426) (UniProt P56481); experiment: NVS_GPCR_mCKKBCentral: NovaScreen (NVS) G Protein-Coupled Receptor Assay for mouse Cholecystokinin, CCK2 Receptor (CCKB) (AID 2283293)
# In short: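 Mouse forebrain membrane preparation incubated 2 h with chemical and radioligand; bound radioactivity counted after filtration. Single-concentration duplicate screen at 25 uM, then concentration series to 50 uM max for hits, DMSO as baseline.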
# [11] = molecular target: guinea pig Bradykinin Receptor B2 (BK2), BDKRB2 (gene 100135486) (UniProt O70526); experiment: NVS_GPCR_gBK2: NovaScreen (NVS) G Protein-Coupled Receptor Assay for guinea pig Bradykinin Receptor B2 (BK2) (AID 2283292)
# In short: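 Guinea pig ileum membrane preparation incubated 1 h with radioligand and test chemical; bound counts measured after filtration. Primary duplicate screening at 25 uM, then singleton concentration series with a 50 uM top dose; DMSO as baseline.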
# [12] = molecular target: rat Neurokinin-3 Receptor (NK3), Tacr3 (gene 24808) (UniProt P16177); experiment: NVS_GPCR_rNK3: NovaScreen (NVS) G Protein-Coupled Receptor Assay for rat Neurokinin-3 Receptor (NK3) (AID 2283310)
# In short: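 Filter-based radioligand displacement on rat cortex membrane preparations, read by scintillation 2 h post-dose. Chemicals first tested in duplicate at 25 uM; actives followed up in concentration series with a 50 uM maximum.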
# [13] = molecular target: rat Adrenergic Receptor, Beta (Adrb), Non-selective Binding, Adrb1 (gene 24925) (UniProt P18090); experiment: NVS_GPCR_rAdrb_NonSelective: NovaScreen (NVS) G Protein-Coupled Receptor Assay for rat Adrenergic Receptor, Beta (Adrb), Non-selective Binding (AID 2283298)
# In short: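 Rat cortical membranes incubated 1 h with beta-adrenergic radioligand and test chemical; bound ligand measured by filtration and scintillation counting. Screen at 25 uM duplicate, then concentration series with 50 uM maximum; loss of signal versus DMSO.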
# [14] = molecular target: rat Gamma-Aminobutyric Acid Type B Receptor (GABBR), Gabbr1 (gene 81657) (UniProt Q9Z0U4); experiment: NVS_GPCR_rGABBR: NovaScreen (NVS) G Protein-Coupled Receptor Assay for rat Gamma-Aminobutyric Acid Type B Receptor (GABBR) (AID 2283301)
# In short: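 Rat cortical membrane preparation, competitive radioligand binding for 1 h with filtration and scintillation readout. Actives from duplicate single-point 25 uM screening proceeded to concentration series with 50 uM top concentration.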
# [15] = molecular target: rat Histamine Receptor (H3), Hrh3 (gene 85268) (UniProt Q9QYN8); experiment: NVS_GPCR_rH3: NovaScreen (NVS) G Protein-Coupled Receptor Assay for rat Histamine Receptor (H3) (AID 2283303)
# In short: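 Filter-binding radioligand competition on rat forebrain membranes, 1 h incubation; compounds screened at 25 µM in duplicate and followed in concentration series to 50 µM, loss of bound signal vs DMSO.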
# Adra2b (gene 24174) = Adra2b (gene 24174) (UniProt P19328); experiment: NVS_GPCR_rmAdra2B: NovaScreen (NVS) G Protein-Coupled Receptor Assay for hybird cells Adrenergic, Alpha 2B Receptor (Adra2B) (AID 2283306)
# In short: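 Compounds screened first at 25 uM in duplicate, with actives followed up in concentration-response; specific radioligand displacement from hybrid neuroglioma/blastoma cell membrane preparations measured by filter scintillation counting after 1 h, normalized to DMSO.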
# [16] = molecular target: mouse Cholecystokinin, CCK1 Receptor (CCKA), Cckar (gene 12425) (UniProt O08786); experiment: NVS_GPCR_mCCKAPeripheral: NovaScreen (NVS) G Protein-Coupled Receptor Assay for mouse Cholecystokinin, CCK1 Receptor (CCKA) (AID 2283285)
# In short: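 Chemicals were first screened in duplicate at 25 uM, with those meeting threshold (e.g., 30% inhibition) retested in singleton concentration series to 50 uM maximum. Binding of radioligand to mouse pancreatic membranes was read after 2 h by filtration and scintillation counting.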
# [17] = test system: rabbit Platelet Activating Factor Receptor (PAF), gene 100354046; experiment: NVS_GPCR_rabPAF: NovaScreen (NVS) G Protein-Coupled Receptor Assay for rabbit Platelet Activating Factor Receptor (PAF) (AID 2283287)
# In short: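 Rabbit platelet membrane preparation; radioligand displacement read by filter-based scintillation counting 1 h after dosing, loss of signal versus DMSO. Primary screen in duplicate at 25 uM, actives followed up in concentration series.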
# [18] = molecular target: Metabotropic glutamate receptor 1 (Rattus norvegicus) (UniProt P23385); experiment: NVS_GPCR_rmMGluR1: NovaScreen (NVS) G Protein-Coupled Receptor Assay for rat Glutamate Metabotropic Receptor 1 (MGluR1) (AID 2283305)
# In short: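 Binding to native receptor from rat cerebellum extract, measured as displacement of a radioligand (scintillation counting, filter separation) after 1 hour. Compounds tested at 25 uM in duplicate, then titrated to a 50 uM maximum.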
# [19] = molecular target: rat Serotonin, 5-Hydroxytryptamine Receptor 1 (5HT1), Non-Selective Binding, Htr1a (gene 24473) (UniProt P19327); experiment: NVS_GPCR_r5HT1_NonSelective: NovaScreen (NVS) G Protein-Coupled Receptor Assay for rat Serotonin, 5-Hydroxytryptamine Receptor 1 (5HT1), Non-Selective Binding (AID 2283286)
# In short: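 Binding of a radioligand to rat cortex membranes is read by filtration and scintillation counting after 1 h. Compounds were screened at 25 uM in duplicate. Actives were then titrated to a top of 50 uM. DMSO is the baseline.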
# Sequence of rat Neurokinin-1 Receptor (NK1), Tacr1 (gene 24807) (P14600 whole entry, looked up): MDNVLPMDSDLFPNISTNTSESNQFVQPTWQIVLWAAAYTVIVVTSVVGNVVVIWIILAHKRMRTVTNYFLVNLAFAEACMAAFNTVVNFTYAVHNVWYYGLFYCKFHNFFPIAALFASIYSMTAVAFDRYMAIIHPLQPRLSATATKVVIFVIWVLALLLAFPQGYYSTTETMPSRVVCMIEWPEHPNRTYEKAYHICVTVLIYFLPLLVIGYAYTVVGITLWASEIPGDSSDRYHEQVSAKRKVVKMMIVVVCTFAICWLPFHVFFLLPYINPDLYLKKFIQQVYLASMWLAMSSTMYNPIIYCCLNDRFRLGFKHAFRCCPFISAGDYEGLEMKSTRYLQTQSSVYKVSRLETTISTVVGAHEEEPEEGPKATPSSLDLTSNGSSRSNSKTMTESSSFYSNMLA
# Sequence of mouse Cholecystokinin, CCK1 Receptor (CCKA), Cckar (gene 12425) (O08786 whole entry, looked up): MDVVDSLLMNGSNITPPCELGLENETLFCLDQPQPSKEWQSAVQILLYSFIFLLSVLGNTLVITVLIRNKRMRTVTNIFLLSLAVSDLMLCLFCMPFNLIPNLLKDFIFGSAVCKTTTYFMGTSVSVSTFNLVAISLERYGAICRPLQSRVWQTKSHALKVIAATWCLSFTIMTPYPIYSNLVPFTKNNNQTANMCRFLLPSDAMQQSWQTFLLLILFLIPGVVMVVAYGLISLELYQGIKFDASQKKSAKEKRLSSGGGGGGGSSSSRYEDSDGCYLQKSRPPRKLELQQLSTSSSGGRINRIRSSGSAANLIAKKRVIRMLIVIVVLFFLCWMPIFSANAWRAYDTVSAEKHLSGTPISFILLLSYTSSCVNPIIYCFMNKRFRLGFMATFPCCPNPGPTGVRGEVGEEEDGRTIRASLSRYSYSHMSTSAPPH
# Sequence of rat Serotonin, 5-Hydroxytryptamine Receptor 1 (5HT1), Non-Selective Binding, Htr1a (gene 24473) (P19327 whole entry, looked up): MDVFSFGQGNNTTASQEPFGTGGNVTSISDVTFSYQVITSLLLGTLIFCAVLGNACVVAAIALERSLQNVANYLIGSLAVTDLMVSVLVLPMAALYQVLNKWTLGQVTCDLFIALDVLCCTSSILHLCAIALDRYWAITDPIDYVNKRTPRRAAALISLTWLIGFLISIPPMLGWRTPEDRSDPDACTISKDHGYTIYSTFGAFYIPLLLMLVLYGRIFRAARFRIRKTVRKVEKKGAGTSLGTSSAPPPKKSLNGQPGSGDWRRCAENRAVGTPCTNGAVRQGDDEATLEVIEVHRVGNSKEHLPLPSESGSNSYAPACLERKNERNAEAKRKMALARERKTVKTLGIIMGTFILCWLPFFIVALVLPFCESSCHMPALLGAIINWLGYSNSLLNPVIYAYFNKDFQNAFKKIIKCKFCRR
# Sequence of human Opioid Receptor Mu (Opiate Mu), OPRM1 (gene 4988) (P35372 whole entry, looked up): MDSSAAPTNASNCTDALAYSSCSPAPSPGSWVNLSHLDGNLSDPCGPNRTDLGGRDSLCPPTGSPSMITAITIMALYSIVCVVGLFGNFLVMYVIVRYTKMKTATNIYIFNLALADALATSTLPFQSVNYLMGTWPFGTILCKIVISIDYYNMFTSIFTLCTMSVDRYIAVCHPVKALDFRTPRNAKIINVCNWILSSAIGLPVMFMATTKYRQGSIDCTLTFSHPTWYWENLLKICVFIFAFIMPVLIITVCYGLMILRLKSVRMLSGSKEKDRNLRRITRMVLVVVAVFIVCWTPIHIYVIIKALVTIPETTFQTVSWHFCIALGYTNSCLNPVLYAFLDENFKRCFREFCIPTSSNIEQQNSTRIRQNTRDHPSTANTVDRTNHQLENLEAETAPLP
# Sequence of guinea pig Serotonin, 5-Hydroxytryptamine Receptor 4 (5HT4), HTR4 (gene 100135548) (O70528 whole entry, looked up): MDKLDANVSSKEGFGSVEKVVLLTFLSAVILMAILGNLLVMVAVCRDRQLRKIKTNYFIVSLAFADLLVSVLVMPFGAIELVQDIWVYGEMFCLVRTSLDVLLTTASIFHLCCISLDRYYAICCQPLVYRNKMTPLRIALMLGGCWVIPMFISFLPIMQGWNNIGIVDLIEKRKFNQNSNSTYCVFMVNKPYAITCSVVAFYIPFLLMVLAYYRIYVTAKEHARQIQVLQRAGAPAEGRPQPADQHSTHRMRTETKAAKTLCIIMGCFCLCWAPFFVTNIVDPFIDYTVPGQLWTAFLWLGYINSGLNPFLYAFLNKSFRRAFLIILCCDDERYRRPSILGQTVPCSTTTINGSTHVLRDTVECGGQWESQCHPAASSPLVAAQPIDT
# Sequence of rat Neurokinin-3 Receptor (NK3), Tacr3 (gene 24808) (P16177 whole entry, looked up): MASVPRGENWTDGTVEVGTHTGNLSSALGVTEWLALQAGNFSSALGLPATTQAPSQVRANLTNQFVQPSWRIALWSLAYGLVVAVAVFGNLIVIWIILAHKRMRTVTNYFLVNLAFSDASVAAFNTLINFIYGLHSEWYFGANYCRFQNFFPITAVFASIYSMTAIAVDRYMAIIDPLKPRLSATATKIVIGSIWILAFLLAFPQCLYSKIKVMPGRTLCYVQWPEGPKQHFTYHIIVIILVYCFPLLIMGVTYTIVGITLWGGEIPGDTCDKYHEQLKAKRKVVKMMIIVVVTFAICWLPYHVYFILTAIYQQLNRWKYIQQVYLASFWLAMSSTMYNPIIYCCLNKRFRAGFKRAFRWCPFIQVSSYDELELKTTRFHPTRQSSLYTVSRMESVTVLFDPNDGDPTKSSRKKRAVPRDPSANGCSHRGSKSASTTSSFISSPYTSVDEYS
# Sequence of rat Opioid Receptor, Non-selective Sodium (Na+) Binding, Oprm1 (gene 25601) (P33535 whole entry, looked up): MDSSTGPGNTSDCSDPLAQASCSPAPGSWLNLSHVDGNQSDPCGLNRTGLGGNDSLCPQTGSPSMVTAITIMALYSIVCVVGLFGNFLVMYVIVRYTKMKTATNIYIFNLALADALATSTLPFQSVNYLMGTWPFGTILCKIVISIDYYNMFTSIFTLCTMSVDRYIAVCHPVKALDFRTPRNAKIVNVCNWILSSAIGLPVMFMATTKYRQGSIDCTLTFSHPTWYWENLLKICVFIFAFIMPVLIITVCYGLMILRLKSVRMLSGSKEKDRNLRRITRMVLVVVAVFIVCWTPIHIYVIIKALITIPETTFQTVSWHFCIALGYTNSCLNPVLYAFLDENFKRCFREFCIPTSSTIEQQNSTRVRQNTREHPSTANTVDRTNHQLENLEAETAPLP
# Sequence of guinea pig Bradykinin Receptor B2 (BK2), BDKRB2 (gene 100135486) (O70526 whole entry, looked up): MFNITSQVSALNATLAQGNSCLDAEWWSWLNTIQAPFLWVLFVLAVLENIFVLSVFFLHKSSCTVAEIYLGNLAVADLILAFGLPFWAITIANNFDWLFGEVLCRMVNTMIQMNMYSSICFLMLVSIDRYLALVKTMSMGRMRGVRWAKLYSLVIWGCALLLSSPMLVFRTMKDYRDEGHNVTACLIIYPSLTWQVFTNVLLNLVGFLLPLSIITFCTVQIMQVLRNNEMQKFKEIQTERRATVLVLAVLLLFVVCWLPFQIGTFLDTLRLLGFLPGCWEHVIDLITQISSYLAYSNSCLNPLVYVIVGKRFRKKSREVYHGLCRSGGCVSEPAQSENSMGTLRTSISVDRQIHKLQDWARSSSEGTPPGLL
# Sequence of mouse Cholecystokinin, CCK2 Receptor (CCKB), Cckbr (gene 12426) (P56481 whole entry, looked up): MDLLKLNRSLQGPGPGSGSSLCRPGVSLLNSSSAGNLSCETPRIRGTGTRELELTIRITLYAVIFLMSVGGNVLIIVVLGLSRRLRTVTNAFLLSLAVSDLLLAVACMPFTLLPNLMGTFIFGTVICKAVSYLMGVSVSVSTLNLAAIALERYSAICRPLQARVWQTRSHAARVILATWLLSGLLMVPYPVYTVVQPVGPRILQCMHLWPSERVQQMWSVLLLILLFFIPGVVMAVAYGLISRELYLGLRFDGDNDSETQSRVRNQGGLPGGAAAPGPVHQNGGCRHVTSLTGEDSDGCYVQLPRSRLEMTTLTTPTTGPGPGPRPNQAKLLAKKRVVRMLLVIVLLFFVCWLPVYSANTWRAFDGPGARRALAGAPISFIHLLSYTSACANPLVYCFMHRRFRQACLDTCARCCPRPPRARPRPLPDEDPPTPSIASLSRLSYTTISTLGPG
# Sequence of Adra2b (gene 24174) (P19328 whole entry, looked up): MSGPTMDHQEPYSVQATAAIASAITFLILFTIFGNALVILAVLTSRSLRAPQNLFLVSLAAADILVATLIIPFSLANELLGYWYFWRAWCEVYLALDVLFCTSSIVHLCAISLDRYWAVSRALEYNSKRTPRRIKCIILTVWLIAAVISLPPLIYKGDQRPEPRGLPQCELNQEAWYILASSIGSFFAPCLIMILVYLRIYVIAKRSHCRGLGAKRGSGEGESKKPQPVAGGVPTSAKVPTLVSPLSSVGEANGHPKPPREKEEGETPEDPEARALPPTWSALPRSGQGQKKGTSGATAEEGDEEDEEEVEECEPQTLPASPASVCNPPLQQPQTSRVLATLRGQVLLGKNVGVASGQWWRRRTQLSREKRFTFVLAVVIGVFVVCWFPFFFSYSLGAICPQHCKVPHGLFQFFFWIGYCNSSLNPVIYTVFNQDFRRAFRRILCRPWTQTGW
# Sequence of rat Adrenergic, Alpha 1, Non-selective Receptor (Adra1), Adra1a (gene 29412) (P43140 whole entry, looked up): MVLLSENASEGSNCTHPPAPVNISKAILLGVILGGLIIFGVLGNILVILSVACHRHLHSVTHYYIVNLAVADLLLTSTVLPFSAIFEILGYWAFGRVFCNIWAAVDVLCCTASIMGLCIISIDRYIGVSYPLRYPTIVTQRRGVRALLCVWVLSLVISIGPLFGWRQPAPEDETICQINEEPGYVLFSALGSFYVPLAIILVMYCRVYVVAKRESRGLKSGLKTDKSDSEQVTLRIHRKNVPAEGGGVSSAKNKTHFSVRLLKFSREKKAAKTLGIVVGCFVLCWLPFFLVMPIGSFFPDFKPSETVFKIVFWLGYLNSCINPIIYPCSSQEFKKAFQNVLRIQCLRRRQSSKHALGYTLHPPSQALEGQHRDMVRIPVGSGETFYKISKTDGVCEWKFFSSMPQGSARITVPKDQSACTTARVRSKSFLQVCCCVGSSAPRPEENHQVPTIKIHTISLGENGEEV
smiles,measurement,setting,value
CCOP(=S)(OCC)SCSC(C)(C)C,outcome,[1],inactive
Clc1ccc(C(c2ccccc2Cl)C(Cl)(Cl)Cl)cc1 (stereo unspecified),outcome,[2],inactive
CC(c1ccc(O)cc1)(c1ccc(O)cc1)c1ccc(O)cc1,outcome,[3],inactive
ClC1=C(Cl)[C@]2(Cl)[C@@H]3[C@H]4C[C@H]([C@@H]5O[C@H]45)[C@@H]3[C@@]1(Cl)C2(Cl)Cl,outcome,[4],inactive
Oc1ccc(C(c2ccc(O)cc2)(C(F)(F)F)C(F)(F)F)cc1,AC50,[1],1.39 µM (active)
same,AC50,[5],38.1 µM (active)
same,AC50,[2],4.93 µM (active)
same,AC50,[6],11.7 µM (active)
same,AC50,[7],41.2 µM (active)
same,AC50,[8],25 µM (active)
Oc1ccc(Cl)cc1Cl,outcome,[1],inactive
CC(C)(O)C(=O)Nc1ccc([N+](=O)[O-])c(C(F)(F)F)c1,AC50,[1],19.2 µM (active)
CCC(C)(c1ccc(O)cc1)c1ccc(O)cc1,AC50,[1],16.9 µM (active)
same,AC50,[2],9.36 µM (active)
same,AC50,[6],16.5 µM (active)
same,AC50,[8],25 µM (active)
O=C(NC(=O)c1c(F)cccc1F)Nc1cc(Cl)c(OC(F)(F)C(F)F)c(Cl)c1,outcome,[8],inactive
O=C(O)C(F)(F)C(F)(F)C(F)(F)C(F)(F)C(F)(F)C(F)(F)C(F)(F)C(F)(F)C(F)(F)F,AC50,[2],25 µM (active)
CCSC(=O)N(CC)C1CCCCC1,AC50,[9],40.1 µM (active)
COc1ccc(O)c(C(C)(C)C)c1,AC50,[1],13.2 µM (active)
same,outcome,[5],inactive
same,outcome,[10],inactive
same,AC50,[6],18.8 µM (active)
CC(C)C(=O)OCC(C)(C)C(OC(=O)C(C)C)C(C)C (stereo unspecified),outcome,[11],inactive
Nc1ccc(-c2ccc(N)cc2)cc1,outcome,[7],inactive
CCCCCCCCCc1ccc(O)cc1,outcome,[12],inactive
O=C(N[C@H]1CN2CCC1CC2)c1cc2ccoc2cn1,AC50,[6],16.4 µM (active)
same,AC50,[7],11 µM (active)
same,outcome,[13],inactive
same,outcome,[14],inactive
same,AC50,[15],1.75 µM (active)
same,AC50,Adra2b (gene 24174),16.4 µM (active)
C[C@]12CCC(=O)C=C1CC[C@@H]1[C@@H]2CC[C@]2(C)C(=O)CC[C@@H]12,outcome,[8],inactive
CC(C)(c1ccccc1)c1ccc(O)cc1,AC50,[16],18.2 µM (active)
same,AC50,[1],17.9 µM (active)
same,AC50,[2],11.8 µM (active)
same,AC50,[10],18.5 µM (active)
same,AC50,[6],23.7 µM (active)
same,outcome,[8],inactive
CC1=C2C[C@H]3[C@@H](CC=C4C[C@@H](O)CC[C@@]43C)[C@@H]2CC[C@]12O[C@@H]1C[C@H](C)CN[C@H]1[C@H]2C,outcome,[6],inactive
same,outcome,[7],inactive
CCOC(=O)C(O)(c1ccc(Cl)cc1)c1ccc(Cl)cc1,AC50,[16],11.7 µM (active)
same,AC50,[17],7.46 µM (active)
CCCCCCCCCC[N+](C)(C)CCCCCCCCCC,AC50,[16],6.6 µM (active)
same,AC50,[17],7.2 µM (active)
same,AC50,[1],21.1 µM (active)
same,AC50,[2],4.3 µM (active)
same,AC50,[6],21.9 µM (active)
same,AC50,[18],17.6 µM (active)
same,outcome,Adra2b (gene 24174),inactive
same,outcome,[9],inactive
same,outcome,[12],inactive
same,outcome,[8],inactive
Cc1ccc(O)c(C)c1,outcome,[1],inactive
same,outcome,[11],inactive
O=S(=O)(O)C(F)(F)C(F)(F)C(F)(F)C(F)(F)C(F)(F)C(F)(F)F,outcome,[4],inactive
C[C@]12CCC(=O)C=C1CC[C@@H]1[C@@H]2CC[C@@]2(C)[C@H]1CC[C@]2(C)O,outcome,[2],inactive
Cc1ccccc1[N+](=O)[O-],outcome,[19],inactive
Cc1cc(-c2ccc(N)c(C)c2)ccc1N,outcome,[13],inactive
CCC(=O)O[C@H]1CC[C@H]2[C@@H]3CCC4=CC(=O)CC[C@]4(C)[C@H]3CC[C@]12C,outcome,[18],inactive
same,outcome,[12],inactive
Cc1cc2c3c(c1)C(c1ccccc1)=N[C@@H](NC(=O)c1ccncc1)C(=O)N3CC2,AC50,[16],19.9 µM (active)
same,AC50,[19],6.17 µM (active)
same,outcome,[9],inactive
same,AC50,[12],0.073 µM (active)
same,outcome,[8],inactive
Cc1cc(O)ccc1Cl,AC50,[1],9.65 µM (active)
CCC(C)(CC)c1cc(NC(=O)c2c(OC)cccc2OC)on1,outcome,[19],inactive
same,outcome,[12],inactive
NS(=O)(=O)C(F)(F)C(F)(F)C(F)(F)C(F)(F)C(F)(F)C(F)(F)C(F)(F)C(F)(F)F,outcome,[2],inactive
same,outcome,[4],inactive
